In PubChem BioAssay AID1159580 (chemical genetic matrix, 2015):
Screen size: about 5,500 compounds; about 2,000 (36%) were called active. Not shown: some 18% with an inconclusive outcome. The list shows a part of the results. A number with no mark means an inactive call. No stated cut-off is given here; in the data, active means normalized growth mostly below about 0.91 (no sharp cut-off); inconclusive means no clear call, values can overlap the other calls; inactive means mostly above about 0.92.

Experiment: chemical genetic growth profiling, strain panel (AID 1159580);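 further: tested at 20 µM; growth read once vehicle control cultures reached saturation at 30 °C; 1 = growth at the plate median or of vehicle wells; lower values mean less growth of the strain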
Settings: S. cerevisiae deletion strains, growth OD

CC(C)=CCc1c2c(c(O)c3c(=O)c(O)c(-c4ccccc4)oc13)C=CC(C)(C)O2
normalized growth (locus YAL021C, strain ccr4, active compounds read low): 0.79 (active)
normalized growth (locus YAL026C, strain drs2, active compounds read low): 0.566 (active)
normalized growth (locus YAL030W, strain snc1, active compounds read low): 0.886 (active)
normalized growth (locus YBL061C, strain skt5, active compounds read low): 0.688 (active)
normalized growth (locus YBR009C, strain hhf1, active compounds read low): 0.917
normalized growth (locus YBR021W, strain FUR4, active compounds read low): 0.958
normalized growth (locus YBR023C, strain chs3, active compounds read low): 0.687 (active)
normalized growth (locus YBR171W, strain sec66, active compounds read low): 0.939
normalized growth (locus YBR229C, strain ROT2, active compounds read low): 0.829 (active)
normalized growth (locus YBR231C, strain swc5, active compounds read low): 0.678 (active)
normalized growth (locus YBR279W, strain paf1, active compounds read low): 0.988
normalized growth (locus YCL011C, strain gbp2, active compounds read low): 0.683 (active)
normalized growth (locus YCL016C, strain dcc1, active compounds read low): 0.962
normalized growth (locus YCL029C, strain bik1, active compounds read low): 0.678 (active)
normalized growth (locus YCL061C, strain MRC1, active compounds read low): 0.748 (active)
normalized growth (locus YCL069W, strain vba3, active compounds read low): 0.751 (active)
normalized growth (locus YCR088W, strain abp1, active compounds read low): 0.835 (active)
normalized growth (locus YDL005C, strain med2, active compounds read low): 0.981
normalized growth (locus YDL035C, strain GPR1, active compounds read low): 0.589 (active)
normalized growth (locus YDL040C, strain nat1, active compounds read low): 1.01
normalized growth (locus YDL074C, strain BRE1, active compounds read low): 0.49 (active)
normalized growth (locus YDL101C, strain DUN1, active compounds read low): 0.628 (active)
normalized growth (locus YDL185W, strain tfp1, active compounds read low): 0.769 (active)
normalized growth (locus YDL192W, strain arf1, active compounds read low): 0.732 (active)
normalized growth (locus YDR001C, strain nth1, active compounds read low): 0.931
normalized growth (locus YDR069C, strain doa4, active compounds read low): 0.613 (active)
normalized growth (locus YDR101C, strain arx1, active compounds read low): 0.809 (active)
normalized growth (locus YDR137W, strain rgp1, active compounds read low): 1.04
normalized growth (locus YDR159W, strain sac3, active compounds read low): 0.876
normalized growth (locus YDR162C, strain NBP2, active compounds read low): 0.326 (active)
normalized growth (locus YDR195W, strain ref2): 0.896
normalized growth (locus YDR297W, strain sur2, active compounds read low): 0.821 (active)
normalized growth (locus YDR318W, strain mcm21, active compounds read low): 0.73 (active)
normalized growth (locus YDR334W, strain swr1, active compounds read low): 0.582 (active)
normalized growth (locus YDR335W, strain msn5, active compounds read low): 0.793 (active)
normalized growth (locus YDR388W, active compounds read low): 0.745 (active)
normalized growth (locus YDR392W, strain spt3, active compounds read low): 0.602 (active)
normalized growth (locus YDR502C, strain sam2, active compounds read low): 0.794 (active)
normalized growth (locus YEL003W, strain gim4, active compounds read low): 0.683 (active)
normalized growth (locus YEL037C, strain rad23, active compounds read low): 0.788 (active)
normalized growth (locus YEL061C, strain CIN8 (second series), active compounds read low): 0.876 (active)
normalized growth (locus YER015W, strain faa2, active compounds read low): 0.457 (active)
normalized growth (locus YER016W, strain bim1, active compounds read low): 0.987
normalized growth (locus YER110C, active compounds read low): 0.927
normalized growth (locus YER111C, strain swi4, active compounds read low): 0.734 (active)
normalized growth (locus YER155C, strain BEM2 (second series), active compounds read low): 0.755 (active)
normalized growth (locus YER155C, strain BEM2, active compounds read low): 0.762 (active)
normalized growth (locus YER167W, strain BCK2, active compounds read low): 0.683 (active)
normalized growth (locus YFR010W, strain ubp6, active compounds read low): 0.632 (active)
normalized growth (locus YGL078C, strain dbp3, active compounds read low): 0.942
normalized growth (locus YGL086W, strain mad1, active compounds read low): 0.701 (active)
normalized growth (locus YGL167C, strain pmr1, active compounds read low): 0.996
normalized growth (locus YGL173C, strain kem1, active compounds read low): 0.475 (active)
normalized growth (locus YGL227W, strain vid30, active compounds read low): 0.973
normalized growth (locus YGL240W, strain doc1, active compounds read low): 0.977
normalized growth (locus YGL248W, strain PDE1, active compounds read low): 0.586 (active)
normalized growth (locus YGL253W, strain hxk2, active compounds read low): 0.657 (active)
normalized growth (locus YGR078C, strain PAC10, active compounds read low): 0.554 (active)
normalized growth (locus YGR135W, strain pre9, active compounds read low): 0.69 (active)
normalized growth (locus YGR252W, strain gcn5, active compounds read low): 0.774
normalized growth (locus YHR013C, strain ard1, active compounds read low): 0.998
normalized growth (locus YHR027C, strain rpn1, active compounds read low): 0.356 (active)
normalized growth (locus YHR079C, strain IRE1 (second series), active compounds read low): 0.774 (active)
normalized growth (locus YHR094C, strain hxt1, active compounds read low): 0.828 (active)
normalized growth (locus YHR129C, strain ARP1, active compounds read low): 0.55 (active)
normalized growth (locus YHR142W, strain chs7, active compounds read low): 0.653 (active)
normalized growth (locus YHR200W, strain rpn10, active compounds read low): 0.731 (active)
normalized growth (locus YIL066C, strain RNR3, active compounds read low): 0.54 (active)
normalized growth (locus YIL073C, strain SPO22, active compounds read low): 0.32 (active)
normalized growth (locus YIL125W, strain kgd1, active compounds read low): 0.88 (active)
normalized growth (locus YIR030C, strain dcg1, active compounds read low): 0.837 (active)
normalized growth (locus YJL092W, strain hpr5, active compounds read low): 0.834 (active)
normalized growth (locus YJL095W, strain BCK1 (second series), active compounds read low): 0.628 (active)
normalized growth (locus YJL095W, strain BCK1, active compounds read low): 0.379 (active)
normalized growth (locus YJL115W, strain asf1, active compounds read low): 0.829 (active)
normalized growth (locus YJL129C, strain trk1, active compounds read low): 0.894
normalized growth (locus YJL134W, strain LCB3, active compounds read low): 0.778 (active)
normalized growth (locus YJL154C, strain vps35, active compounds read low): 0.817 (active)
normalized growth (locus YJL164C, strain tpk1, active compounds read low): 0.732 (active)
normalized growth (locus YJL166W, strain qcr8, active compounds read low): 0.891 (active)
normalized growth (locus YJL168C, strain set2, active compounds read low): 0.864 (active)
normalized growth (locus YJL187C, strain SWE1 (second series), active compounds read low): 0.417 (active)
